# Source: PubChem BioAssay AID624125 (The Scripps Research Institute Molecular Screening Center, 2012)
# The campaign covered roughly 360,000 compounds. About 2,600 (0.72%) were called active. For the sample, actives were picked, then their nearest neighbours and some compounds at random. Values without a mark were called inactive.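 The calls were made as follows: active = inhibition above its plate's cutoff, the mean inhibition of sample wells plus 3 SD (cut at about 27% in these data); inactive = the rest.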
# Target: Muscarinic acetylcholine receptor M4 (Homo sapiens) (UniProt P08173)
# Sequence (P08173 whole entry, looked up): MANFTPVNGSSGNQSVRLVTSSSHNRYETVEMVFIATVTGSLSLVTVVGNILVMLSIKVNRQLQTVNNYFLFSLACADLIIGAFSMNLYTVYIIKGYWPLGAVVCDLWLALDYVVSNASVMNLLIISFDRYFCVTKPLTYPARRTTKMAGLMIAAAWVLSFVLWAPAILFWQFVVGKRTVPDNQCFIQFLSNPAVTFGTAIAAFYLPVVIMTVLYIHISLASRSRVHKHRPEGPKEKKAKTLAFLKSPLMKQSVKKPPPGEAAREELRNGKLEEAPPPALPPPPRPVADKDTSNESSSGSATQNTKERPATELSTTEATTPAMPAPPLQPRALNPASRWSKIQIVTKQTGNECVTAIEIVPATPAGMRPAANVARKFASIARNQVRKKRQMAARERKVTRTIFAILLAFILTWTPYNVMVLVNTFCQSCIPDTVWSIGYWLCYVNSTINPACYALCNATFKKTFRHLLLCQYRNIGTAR
# Test: CHRM4 blockers of acetylcholine calcium response – CHO cells, Fluo-8 calcium fluorescence, primary screen (AID 624125);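 also: 0% = acetylcholine EC80 with DMSO and 100% = DMSO without agonist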
# Details: CHO-hM4 cells, ACh EC80, Fluo-8 calcium fluorescence; at 3 µM; active compounds read high
row,Structure (SMILES),inhibition
1,Cn1nccc1C(=O)NC1CCCc2c1cnn2-c1ccc(F)cc1F (centres undefined),4.7%
2,O=C(CSCc1ccc([N+](=O)[O-])cc1)Nc1cccc(C(=O)Nc2ccccc2C(=O)O)c1,7.83%
3,CCC(CC)C(C(=O)NC1CCCC1)N1CCN(c2cc(C)nc3ccccc23)CC1 (centres undefined),-16.6%
4,O=C1/C(=C\c2ccc([N+](=O)[O-])cc2)CS(=O)(=O)C/C1=C/c1ccc([N+](=O)[O-])cc1,26.7% (active)
5,O=S(=O)(c1cccc(-c2cn3ccccc3n2)c1)N1CCCC1,-2.49%
6,Cn1c(-c2ccc(C(=O)c3ccccc3)s2)nc2ccccc21,1.58%
7,O=C(OCc1nnc(-c2ccccc2)o1)c1ccc2c(c1)C(=O)N(CCc1ccccc1)C2=O,-2.43%
8,O=C(CSc1ccc(-c2ccccn2)nn1)Nc1ccccc1,5.15%
9,CCN(CC)c1ccc(NC(=O)c2ccc(Cl)nc2)cc1,1.79%
10,COc1cccc(CNc2nc(NCc3ccccc3OC)nc3ccsc23)c1,13.8%
11,Cc1coc2c1c(C)cc1oc(=O)c(CC(=O)NCC(=O)N[C@H](C(=O)O)C(C)C)c(C)c12,12.9%
12,COc1cccc(CNC(=O)CCC2CCCN(Cc3ccc(OC(F)F)cc3)C2)c1 (centres undefined),8.05%
13,Cc1sc2nc(CSCC(=O)Nc3c(Cl)cccc3Cl)[nH]c(=O)c2c1C,-1.67%
14,O=C(O)C1CCN1C1CCCCC1 (centres undefined),2.3%
15,COc1ccc(CN2CCCC(C(=O)N3CCCCC3)C2)cc1 (centres undefined),1.76%
16,O=C1CSC(c2ccc(Cl)cc2)N1 (centres undefined),27.7% (active)
17,CC(C)(C)NC(=O)COc1ccc(CNc2ccc3[nH]c(=O)[nH]c3c2)cc1,-1.92%
18,O=C1CCc2cc(S(=O)(=O)Nc3ccc(C(F)(F)F)cc3)cc3c2N1CC3,-14.8%
19,Cc1ccc(OCc2cc(C(=O)N(C)CCn3ccnc3C)no2)cc1C,-0.14%
20,C=CC1=C(C(=O)O)N2C(=O)[C@@H](NC(=O)/C(=N/OCC(=O)O)c3csc(N)n3)[C@H]2SC1,-12.2%
21,CCCCCCC(O)(CCN1CCCCC1)c1ccccc1 (centres undefined),88.2% (active)
22,CCC(Sc1nncn1C)C(=O)Nc1nnc(-c2ccc(Cl)cc2)s1 (centres undefined),-32.3%
23,Cc1cccc(C)c1NC(=O)C(c1cccc2ccccc12)n1c(=O)c(-c2ccco2)nc2ccccc21 (centres undefined),-2.98%

row,Structure (SMILES),inhibition
1,COc1cccc(CC(=NO)c2cccc(OC)c2)c1,-5.79%
2,Cn1c2c(c(=O)n(C)c1=O)C1c3ccccc3OCC1C(C)(C)O2 (centres undefined),-10.5%
3,CN(CC#CCC(c1ccccc1)c1ccccc1)C(C)(C)C,78.5% (active)
4,Cc1ccc2cc(C#N)c(NCCNC(=S)NCCCN3CCOCC3)nc2c1,-4.3%
5,Cc1cc(C)nc(NS(=O)(=O)c2ccc(N3C(=O)C4CCCCC4C3=O)cc2)n1 (centres undefined),-3.19%
6,COc1cc(C(=O)NCc2ccc(-n3cccc3)cc2)cc(OC)c1OC,9.05%
7,COc1cccc(-c2noc(C3CCCN(C(=O)c4ccc(F)cc4)C3)n2)c1 (centres undefined),-18%
8,CCOC(=O)c1cc(-c2ccccc2C)n(Cc2cc(C)no2)n1,4.03%
9,COc1ccccc1OCc1nnc(SCC(N)=O)n1-c1ccccc1,-4.24%
10,CCCN(CCc1ccccc1)C1CCc2c(O)cccc2C1 (centres undefined),50.8% (active)
11,Cc1ccc(N(Cc2ccc(C(=O)Nc3ccccc3C(=O)NCc3ccco3)cc2)S(C)(=O)=O)cc1C,39.7% (active)
12,CCS(=O)(=O)c1ccc2c(c1)N(S(=O)(=O)c1ccccc1)CC(C(=O)O)O2 (centres undefined),0.74%
13,Cc1sc2ncnc(N3CCC(C(=O)Nc4nc5ccc(Cl)cc5s4)CC3)c2c1C,-9.33%
14,c1ccc2c(c1)OCC(CNc1ncnc3nc[nH]c13)O2 (centres undefined),65.3% (active)
15,Cn1c(Cc2cccc3ccccc23)nnc1SCC(=O)N1CCN(c2cccc(Cl)c2)CC1,-1.27%
16,CC(C)Cc1cc(C(=O)Nc2cc(Br)ccc2O)no1,-14.2%
17,Cc1nn(-c2ccccc2)c2c1c(C)c(CCC(=O)NCC1CCCO1)c(=O)n2C (centres undefined),-9.84%
18,C=CCn1cc(Cl)cc(C(=O)Nc2ccccc2)c1=O,1.16%
19,Cc1cc(OCCN2CCCC2)ccc1C(C)C,-0.72%
20,CCOC(=O)[C@H]1[C@H]2COc3ccc(C)cc3[C@@H]2N2C(=O)CN(Cc3ccc(F)cc3)C(=O)[C@@]12C,56.2% (active)
21,Clc1ccc(-c2nnc(-c3ccccc3)nc2N2CCSCC2)cc1,-4.43%
22,CC1(C)Cc2cccc(OCC(=O)N3CCN(c4ccc([N+](=O)[O-])cc4)CC3)c2O1,-2.84%
23,COC(=O)C1=C(N)Oc2cc(C)[nH]c(=O)c2C1c1ccc(Cl)cc1 (centres undefined),0.29%

row,Structure (SMILES),inhibition
1,COc1ccccc1C1SCCN1C(=O)c1ccc([N+](=O)[O-])cc1 (centres undefined),57% (active)
2,Cn1c(=O)c2c(SCC(=O)NCC3CCCO3)nc(CC(C)(C)C)nc2n(C)c1=O (centres undefined),2.72%
3,CCOC(=O)C(CC)Sc1ncnc2c1nnn2-c1ccc(F)cc1 (centres undefined),-1.34%
4,O=C(COc1ccc(S(=O)(=O)NCc2ccccc2)cc1)N1CCOCC1,4.93%
5,CCn1ccnc1CN(C)Cc1nc(-c2ccc3c(c2)OCO3)no1,1.6%
6,Nc1c(C(=O)c2cccs2)sc2nsc(SCCN3CCCCC3)c12,42% (active)
7,Cc1nc(N)c(Br)c(C)c1Br,-2.18%
8,CC(C)NC(=O)C1(C)CCCCN1Cc1cccc(C(F)(F)F)c1 (centres undefined),-7.19%
9,Nc1nnc(SCC(=O)Nc2ccc3nc(SCC(=O)Nc4ccccc4)sc3c2)s1,40.5% (active)
10,CCCOc1ccc(F)cc1-c1cc(C(=O)Nc2ccc(F)c(Cl)c2)[nH]n1,28% (active)
11,C=CCC1(CC=C)CCCN1C(=O)c1cc(COc2ccc(-n3cncn3)cc2)on1,28.6% (active)
12,Cc1nn(CC(=O)NCC2CCCO2)c(=O)c2cc3ccccc3n12 (centres undefined),-2.94%
13,N=c1c2c3c(sc2ncn1CCCN1CCOCC1)CCCCC3,10.8%
14,CC(NCCO)C(=O)C12CC3CC(CC(C3)C1)C2 (centres undefined),2.3%
15,CCOC(=O)c1ccccc1NC(=O)COC(=O)CCC(=O)N1CCOCC1,2.73%
16,C=CCOC(=O)C1=C(C)N=C2SCCC(=O)N2C1/C=C/c1ccccc1OC (centres undefined),1.49%
17,Cc1cc2cc(CNC(=O)c3ccc(S(=O)(=O)N4CCOCC4)cc3)ccc2[nH]1,28.9% (active)
18,CCCOc1ccc(F)cc1-c1cc(C(=O)Nc2ccc(F)cc2)[nH]n1,-2.62%
19,Cc1c(C(=O)NC2CCCCC2)oc2ccccc12,-11.4%
20,COc1ccc(OCC(=O)Nc2cc(C)c(Cl)cc2OC)c([N+](=O)[O-])c1,-4.9%
21,Cc1cccc(-n2c(O)c(C=Nc3ccccc3N)c(=O)[nH]c2=O)c1,4.12%
22,CCOc1ccc(NC(=O)C2CC(=O)N=C(N)S2)cc1 (centres undefined),-0.59%
23,C[C@H]1CN([C@@H](C)CO)C(=O)Cc2cc(NC(=O)Cc3ccccc3)ccc2O[C@H]1CN(C)S(=O)(=O)c1cccs1,35.1% (active)

row,Structure (SMILES),inhibition
1,O=C(O)C(c1cccs1)C1(O)CCCCC1 (centres undefined),5.22%
2,CCNS(=O)(=O)c1ccc(NC(=O)c2cncc(Br)c2)cc1,-2.17%
3,COc1ccc(CN2CC(C(=O)NCCc3ccc(Cl)cc3)CC2=O)cc1 (centres undefined),-3.66%
4,Cc1cccc2c1N(CCOc1ccccc1)C(=O)C2=O,-0.73%
5,c1ccc2c(C[n+]3csc4ccccc43)cccc2c1,30.1% (active)
6,CN(CC1CCCN(CCc2cccc(C(F)(F)F)c2)C1)C(=O)c1ccc2nc[nH]c2c1 (centres undefined),41% (active)
7,CC(=O)N[C@@H](C)C(=O)N1CCC(n2nccc2NC(=O)CCCc2ccccc2)CC1,-1.73%
8,Cc1ccc(OCCNC(=O)CCNS(=O)(=O)c2ccc(Br)cc2)cc1,-11.5%
9,Cc1ccc(C(=O)OCC(=O)NC(=O)Cc2ccccc2)c(O)c1,3.16%
10,Cc1ccc(C)c(N2CCN(C(=O)CCCCCn3c(=S)[nH]c4ccc(N5CCOCC5)cc4c3=O)CC2)c1,33.6% (active)
11,COc1ccc(NC(=O)C[C@H]2C(=O)N(CCc3ccccc3)C[C@@H]2C)cc1,-7.17%
12,CCOC(=O)N(Cc1ccccc1)C1CC1,2.24%
13,CCCOCC(O)CC(CC)C(=O)NNC(=S)Nc1ccccc1 (centres undefined),-8.64%
14,COc1ccc(N2CC(C(=O)NCCN3C(=O)S/C(=C\c4cccnc4)C3=O)CC2=O)c(OC)c1 (centres undefined),-13.5%
15,O=C(COC(=O)c1ccc(S(=O)(=O)Nc2ccccc2)cc1)NCC1CCCO1 (centres undefined),0.71%
16,CN(CCO)C(=O)c1nc[nH]c1C(=O)N(C)Cc1ccccc1,-23.3%
17,Cc1cccc(C)c1NC(=O)c1ccc(CN2CCc3ccccc3C2)cc1,12.8%
18,CC(C)N1CCC(N2CCN(Cc3cccnc3)CC2CCO)CC1 (centres undefined),-8.19%
19,CN(C)Cc1ccccc1C1(O)c2ccccc2CSc2ccccc21 (centres undefined),22.2%
20,CCCCNC(=O)CSc1nc2ccc(NC(=O)CSc3nnc(N)s3)cc2s1,4.39%
